Experiments:
Assay in all cases: DAPPL (digital affinity profiling via proximity ligation, sequencing); 10 mM Tris-HCl pH 7.5, 50 mM NaCl, 1 mM DTT, 4% glycerol, room temperature, 30 min; GST-TFs on glutathione beads, 16-mer random dsDNA library, 0.1% formaldehyde crosslink after washing; high values mean tight binding
FLI1 = target: T1, FLI1 (Homo sapiens, UniProt Q01543 1-452); details: protein: recombinant; tags: N-terminal GST; dsDNA, one strand shown
T1 sequence: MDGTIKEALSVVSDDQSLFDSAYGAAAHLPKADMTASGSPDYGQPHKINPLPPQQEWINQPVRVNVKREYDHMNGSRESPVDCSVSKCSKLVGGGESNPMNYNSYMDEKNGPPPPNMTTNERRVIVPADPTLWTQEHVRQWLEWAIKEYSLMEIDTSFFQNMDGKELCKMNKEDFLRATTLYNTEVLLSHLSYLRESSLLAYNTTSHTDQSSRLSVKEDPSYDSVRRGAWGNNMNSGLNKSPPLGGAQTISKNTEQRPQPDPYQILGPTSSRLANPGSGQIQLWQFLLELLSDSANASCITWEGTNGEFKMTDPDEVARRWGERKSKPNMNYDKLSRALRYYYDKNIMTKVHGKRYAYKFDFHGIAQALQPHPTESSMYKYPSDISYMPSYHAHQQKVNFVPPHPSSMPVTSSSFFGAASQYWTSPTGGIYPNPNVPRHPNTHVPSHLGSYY
Method in brief: (§1)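 Pools were built from human transcription factors expressed in yeast as GST fusions, captured on glutathione beads and DNA-barcoded, along with a tag-only sample. Incubation with 200 nmole of a 16-mer random double-stranded DNA library lasted 30 min at room temperature in Tris/NaCl/DTT/glycerol buffer, and was followed by washing, 0.1% formaldehyde crosslinking, proximity ligation, PCR amplification and Illumina NextSeq500 sequencing. Binding signal is the quotient of each hexamer's read frequency for a factor and its frequency for the tag-only sample.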

ELK1 = target: T2, ELK1 (Homo sapiens, UniProt P19419 1-428); details: protein: recombinant; tags: N-terminal GST; dsDNA, one strand shown
T2 sequence: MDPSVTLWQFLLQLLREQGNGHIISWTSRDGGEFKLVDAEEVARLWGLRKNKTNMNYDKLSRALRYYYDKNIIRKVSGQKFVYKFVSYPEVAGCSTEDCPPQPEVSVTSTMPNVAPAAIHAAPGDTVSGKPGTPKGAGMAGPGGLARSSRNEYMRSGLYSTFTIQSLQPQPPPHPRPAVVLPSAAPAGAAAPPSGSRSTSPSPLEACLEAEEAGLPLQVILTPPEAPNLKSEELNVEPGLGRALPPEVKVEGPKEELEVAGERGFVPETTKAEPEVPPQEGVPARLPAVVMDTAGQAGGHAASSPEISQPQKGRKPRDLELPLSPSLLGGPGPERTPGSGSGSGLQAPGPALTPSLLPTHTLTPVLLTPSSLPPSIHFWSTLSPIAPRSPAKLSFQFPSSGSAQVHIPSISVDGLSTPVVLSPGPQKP
Method in brief: as §1

GABPA = target: T3, GABPA (Homo sapiens, UniProt Q06546 1-454); details: protein: recombinant; tags: N-terminal GST; dsDNA, one strand shown
T3 sequence: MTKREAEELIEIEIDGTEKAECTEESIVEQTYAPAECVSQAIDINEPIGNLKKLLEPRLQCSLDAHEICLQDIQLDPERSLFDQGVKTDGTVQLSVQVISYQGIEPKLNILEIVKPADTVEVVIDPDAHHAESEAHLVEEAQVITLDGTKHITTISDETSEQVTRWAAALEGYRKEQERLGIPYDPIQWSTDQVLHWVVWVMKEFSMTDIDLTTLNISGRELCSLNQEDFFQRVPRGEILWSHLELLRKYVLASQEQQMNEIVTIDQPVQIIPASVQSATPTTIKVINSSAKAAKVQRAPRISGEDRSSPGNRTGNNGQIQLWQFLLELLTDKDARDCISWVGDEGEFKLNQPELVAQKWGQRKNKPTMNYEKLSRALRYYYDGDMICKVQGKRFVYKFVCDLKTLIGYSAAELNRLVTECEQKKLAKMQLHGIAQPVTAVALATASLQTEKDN
Method in brief: as §1

ERG = target: T4, ERG (Homo sapiens, UniProt P11308 1-479); details: protein: recombinant; tags: N-terminal GST; dsDNA, one strand shown
T4 sequence: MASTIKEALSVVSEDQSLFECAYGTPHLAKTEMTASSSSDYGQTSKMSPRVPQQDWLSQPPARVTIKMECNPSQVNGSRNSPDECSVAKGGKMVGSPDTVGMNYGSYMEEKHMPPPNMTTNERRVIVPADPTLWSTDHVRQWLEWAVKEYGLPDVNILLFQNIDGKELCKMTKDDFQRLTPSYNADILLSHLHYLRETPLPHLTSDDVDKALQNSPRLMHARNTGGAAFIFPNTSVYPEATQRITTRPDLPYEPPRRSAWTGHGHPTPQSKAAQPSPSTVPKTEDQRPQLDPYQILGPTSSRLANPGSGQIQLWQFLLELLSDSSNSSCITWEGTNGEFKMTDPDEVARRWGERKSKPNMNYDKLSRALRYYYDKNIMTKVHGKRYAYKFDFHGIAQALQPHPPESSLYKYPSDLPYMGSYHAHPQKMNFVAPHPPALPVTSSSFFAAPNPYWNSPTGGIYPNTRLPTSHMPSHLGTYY
Method in brief: as §1

ELF1 = ELF1 (Homo sapiens, UniProt P32519 1-619); details: protein: recombinant; tags: N-terminal GST; dsDNA, one strand shown
Chain of ELF1 (P32519 whole entry): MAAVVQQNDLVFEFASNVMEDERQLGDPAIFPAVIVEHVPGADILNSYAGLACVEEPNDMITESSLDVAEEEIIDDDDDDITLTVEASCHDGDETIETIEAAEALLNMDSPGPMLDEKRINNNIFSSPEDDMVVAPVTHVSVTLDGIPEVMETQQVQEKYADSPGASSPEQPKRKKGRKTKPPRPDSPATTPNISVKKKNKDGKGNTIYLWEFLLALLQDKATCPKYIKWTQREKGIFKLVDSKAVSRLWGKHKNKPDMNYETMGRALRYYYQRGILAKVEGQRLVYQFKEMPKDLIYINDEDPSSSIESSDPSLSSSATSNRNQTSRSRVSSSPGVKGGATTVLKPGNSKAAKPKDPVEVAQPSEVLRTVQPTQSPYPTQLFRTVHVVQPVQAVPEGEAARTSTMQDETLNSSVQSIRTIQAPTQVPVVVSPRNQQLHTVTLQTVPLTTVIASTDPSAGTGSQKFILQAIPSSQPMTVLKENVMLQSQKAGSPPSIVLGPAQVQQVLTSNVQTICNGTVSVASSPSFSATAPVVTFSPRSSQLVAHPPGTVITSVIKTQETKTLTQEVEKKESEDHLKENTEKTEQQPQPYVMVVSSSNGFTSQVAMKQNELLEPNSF
Method in brief: as §1

EHF = target: T5, EHF (Homo sapiens, UniProt Q9NZC4 1-300); details: protein: recombinant; tags: N-terminal GST; dsDNA, one strand shown
T5 sequence: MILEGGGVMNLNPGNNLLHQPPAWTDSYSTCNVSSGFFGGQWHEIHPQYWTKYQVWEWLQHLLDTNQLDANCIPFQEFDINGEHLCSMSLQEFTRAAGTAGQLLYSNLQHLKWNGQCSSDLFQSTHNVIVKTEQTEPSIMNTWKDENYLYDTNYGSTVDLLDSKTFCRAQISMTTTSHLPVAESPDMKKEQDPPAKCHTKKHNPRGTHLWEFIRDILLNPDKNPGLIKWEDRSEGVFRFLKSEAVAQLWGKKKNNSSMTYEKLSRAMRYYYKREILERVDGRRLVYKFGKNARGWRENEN
Method in brief: as §1

SPI1 = SPI1 (Homo sapiens, UniProt P17947 1-270); details: protein: recombinant; tags: N-terminal GST; dsDNA, one strand shown
Method in brief: as §1

SPIB = SPIB (Homo sapiens, UniProt Q01892 1-262); details: protein: recombinant; tags: N-terminal GST; dsDNA, one strand shown
Chain of SPIB (Q01892 whole entry): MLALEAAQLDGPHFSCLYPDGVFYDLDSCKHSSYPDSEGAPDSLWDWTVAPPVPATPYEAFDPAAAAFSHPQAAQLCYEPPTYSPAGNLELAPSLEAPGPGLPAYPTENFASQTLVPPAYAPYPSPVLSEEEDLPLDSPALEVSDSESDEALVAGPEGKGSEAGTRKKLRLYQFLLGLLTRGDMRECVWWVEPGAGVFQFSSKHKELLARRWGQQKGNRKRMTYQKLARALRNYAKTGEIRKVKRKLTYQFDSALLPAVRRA
Method in brief: as §1

ELK3 = target: T6, ELK3 (Homo sapiens, UniProt P41970 1-407); details: protein: recombinant; tags: N-terminal GST; dsDNA, one strand shown
T6 sequence: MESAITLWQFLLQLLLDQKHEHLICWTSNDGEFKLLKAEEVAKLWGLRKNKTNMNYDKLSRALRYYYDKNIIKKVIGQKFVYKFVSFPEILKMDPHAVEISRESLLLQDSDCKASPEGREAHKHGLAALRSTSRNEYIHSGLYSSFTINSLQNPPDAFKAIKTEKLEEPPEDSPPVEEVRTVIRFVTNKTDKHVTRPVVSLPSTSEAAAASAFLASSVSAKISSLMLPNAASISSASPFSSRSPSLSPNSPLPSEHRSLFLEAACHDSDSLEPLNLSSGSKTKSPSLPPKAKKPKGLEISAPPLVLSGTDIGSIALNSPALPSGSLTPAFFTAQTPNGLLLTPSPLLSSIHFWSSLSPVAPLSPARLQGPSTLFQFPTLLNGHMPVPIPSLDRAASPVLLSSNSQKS
Method in brief: as §1

FEV = target: T7, FEV (Homo sapiens, UniProt Q99581 1-238); details: protein: recombinant; tags: N-terminal GST; dsDNA, one strand shown
T7 sequence: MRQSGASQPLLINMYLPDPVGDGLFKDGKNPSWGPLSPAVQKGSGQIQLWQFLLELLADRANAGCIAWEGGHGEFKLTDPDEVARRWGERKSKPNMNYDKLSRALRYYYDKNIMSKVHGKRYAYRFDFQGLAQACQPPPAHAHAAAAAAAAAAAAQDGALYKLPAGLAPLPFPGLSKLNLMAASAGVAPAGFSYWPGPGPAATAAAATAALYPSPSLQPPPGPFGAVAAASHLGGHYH
Method in brief: as §1

ETV5 = ETV5 (Homo sapiens, UniProt P41161 1-510); details: protein: recombinant; tags: N-terminal GST; dsDNA, one strand shown
Chain of ETV5 (P41161 whole entry): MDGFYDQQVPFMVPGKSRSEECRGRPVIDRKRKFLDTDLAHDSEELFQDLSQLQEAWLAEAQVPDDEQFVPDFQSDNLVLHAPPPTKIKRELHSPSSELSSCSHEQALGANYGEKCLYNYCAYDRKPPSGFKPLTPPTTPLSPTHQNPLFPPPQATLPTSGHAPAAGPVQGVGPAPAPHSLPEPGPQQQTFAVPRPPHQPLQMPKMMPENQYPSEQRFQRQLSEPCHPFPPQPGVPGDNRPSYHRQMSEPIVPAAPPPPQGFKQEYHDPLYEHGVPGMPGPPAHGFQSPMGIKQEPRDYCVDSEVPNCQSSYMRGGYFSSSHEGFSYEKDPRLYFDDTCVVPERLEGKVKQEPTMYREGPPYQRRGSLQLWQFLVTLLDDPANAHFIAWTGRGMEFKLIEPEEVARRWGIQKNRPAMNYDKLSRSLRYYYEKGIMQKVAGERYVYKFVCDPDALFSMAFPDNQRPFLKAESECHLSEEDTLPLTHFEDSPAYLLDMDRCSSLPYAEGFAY
Method in brief: as §1

HSF1 = HSF1 (Homo sapiens, UniProt Q00613 1-529); details: protein: recombinant; tags: N-terminal GST; chain copies: 3; dsDNA, one strand shown
Chain of HSF1 (Q00613 whole entry): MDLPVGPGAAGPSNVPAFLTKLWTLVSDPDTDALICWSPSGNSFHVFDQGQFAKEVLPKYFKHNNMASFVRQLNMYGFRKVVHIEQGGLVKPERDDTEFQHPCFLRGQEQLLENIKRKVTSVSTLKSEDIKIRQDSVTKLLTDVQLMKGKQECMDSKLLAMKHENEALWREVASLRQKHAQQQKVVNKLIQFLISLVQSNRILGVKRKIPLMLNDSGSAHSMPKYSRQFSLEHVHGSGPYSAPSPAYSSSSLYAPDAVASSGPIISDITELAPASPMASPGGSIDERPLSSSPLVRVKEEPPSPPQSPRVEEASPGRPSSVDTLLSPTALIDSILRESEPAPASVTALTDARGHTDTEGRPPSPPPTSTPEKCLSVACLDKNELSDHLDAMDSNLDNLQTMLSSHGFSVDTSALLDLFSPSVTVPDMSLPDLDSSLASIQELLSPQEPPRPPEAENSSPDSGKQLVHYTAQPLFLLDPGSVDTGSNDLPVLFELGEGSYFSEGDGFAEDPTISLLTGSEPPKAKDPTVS
Method in brief: as §1

SPIC = target: T8, SPIC (Homo sapiens, UniProt Q8N5J4 1-248); details: protein: recombinant; tags: N-terminal GST; dsDNA, one strand shown
T8 sequence: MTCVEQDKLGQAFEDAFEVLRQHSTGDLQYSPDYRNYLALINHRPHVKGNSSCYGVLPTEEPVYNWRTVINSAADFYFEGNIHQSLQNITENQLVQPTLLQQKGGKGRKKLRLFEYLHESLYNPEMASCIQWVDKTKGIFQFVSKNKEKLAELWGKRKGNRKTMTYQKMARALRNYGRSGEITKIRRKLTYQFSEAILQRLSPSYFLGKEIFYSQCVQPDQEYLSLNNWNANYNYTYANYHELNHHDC
Method in brief: as §1

ELF4 = ELF4 (Homo sapiens, UniProt Q99607 1-663); details: protein: recombinant; tags: N-terminal GST; dsDNA, one strand shown
Chain of ELF4 (Q99607 whole entry): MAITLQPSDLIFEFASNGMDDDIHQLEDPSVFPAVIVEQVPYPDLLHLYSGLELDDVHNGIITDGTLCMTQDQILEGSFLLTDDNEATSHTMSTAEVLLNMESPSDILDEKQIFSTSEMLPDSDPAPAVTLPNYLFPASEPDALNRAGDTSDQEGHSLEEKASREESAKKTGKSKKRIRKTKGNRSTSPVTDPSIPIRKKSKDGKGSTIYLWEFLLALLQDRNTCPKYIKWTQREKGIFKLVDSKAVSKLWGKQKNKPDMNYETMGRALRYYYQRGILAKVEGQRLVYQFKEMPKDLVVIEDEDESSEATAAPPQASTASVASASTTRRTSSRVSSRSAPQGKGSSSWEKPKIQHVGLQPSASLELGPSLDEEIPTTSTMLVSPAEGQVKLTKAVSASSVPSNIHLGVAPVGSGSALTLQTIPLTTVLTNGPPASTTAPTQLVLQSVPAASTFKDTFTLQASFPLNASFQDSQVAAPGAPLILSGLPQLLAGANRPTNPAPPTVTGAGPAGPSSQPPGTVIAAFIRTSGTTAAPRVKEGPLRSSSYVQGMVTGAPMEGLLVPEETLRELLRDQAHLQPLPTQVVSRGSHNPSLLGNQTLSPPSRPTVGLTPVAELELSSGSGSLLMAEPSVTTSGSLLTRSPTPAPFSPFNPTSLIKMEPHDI
Method in brief: as §1

ELK4 = target: T9, ELK4 (Homo sapiens, UniProt P28324-2 1-405); details: protein: recombinant; tags: N-terminal GST; dsDNA, one strand shown
T9 sequence: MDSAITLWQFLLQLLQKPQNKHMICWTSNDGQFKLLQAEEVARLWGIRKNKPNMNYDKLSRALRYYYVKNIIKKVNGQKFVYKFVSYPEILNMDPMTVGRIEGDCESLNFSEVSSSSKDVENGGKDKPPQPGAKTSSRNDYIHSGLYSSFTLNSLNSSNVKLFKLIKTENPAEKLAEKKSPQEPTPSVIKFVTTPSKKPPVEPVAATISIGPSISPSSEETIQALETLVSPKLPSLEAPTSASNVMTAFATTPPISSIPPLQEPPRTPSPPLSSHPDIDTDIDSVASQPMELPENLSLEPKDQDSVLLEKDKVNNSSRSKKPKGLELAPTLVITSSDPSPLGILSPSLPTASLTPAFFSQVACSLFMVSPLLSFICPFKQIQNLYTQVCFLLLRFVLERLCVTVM
Method in brief: as §1

ETV2 = target: T10, ETV2 (Homo sapiens, UniProt O00321 1-342); details: protein: recombinant; tags: N-terminal GST; dsDNA, one strand shown
T10 sequence: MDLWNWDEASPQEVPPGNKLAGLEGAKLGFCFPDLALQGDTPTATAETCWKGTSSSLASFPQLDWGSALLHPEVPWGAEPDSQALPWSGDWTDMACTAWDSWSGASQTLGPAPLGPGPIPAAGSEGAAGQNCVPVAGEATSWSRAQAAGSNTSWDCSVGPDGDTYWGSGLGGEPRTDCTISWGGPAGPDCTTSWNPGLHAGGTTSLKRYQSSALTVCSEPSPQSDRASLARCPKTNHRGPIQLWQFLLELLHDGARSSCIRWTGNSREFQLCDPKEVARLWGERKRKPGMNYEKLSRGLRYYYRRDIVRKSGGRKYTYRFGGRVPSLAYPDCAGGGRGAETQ
Method in brief: as §1

ELF3 = target: T11, ELF3 (Homo sapiens, UniProt P78545 1-371); details: protein: recombinant; tags: N-terminal GST; dsDNA, one strand shown
T11 sequence: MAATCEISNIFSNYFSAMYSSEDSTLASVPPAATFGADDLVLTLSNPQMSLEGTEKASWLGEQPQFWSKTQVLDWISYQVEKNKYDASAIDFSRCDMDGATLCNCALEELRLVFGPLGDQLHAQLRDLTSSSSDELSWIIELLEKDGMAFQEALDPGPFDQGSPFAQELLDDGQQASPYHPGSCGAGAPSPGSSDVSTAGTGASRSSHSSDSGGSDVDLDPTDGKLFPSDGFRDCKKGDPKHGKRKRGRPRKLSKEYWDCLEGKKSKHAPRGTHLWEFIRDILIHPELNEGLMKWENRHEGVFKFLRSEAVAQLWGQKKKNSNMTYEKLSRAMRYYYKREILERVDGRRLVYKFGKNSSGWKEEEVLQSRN
Method in brief: as §1

ETV1 = ETV1 (Homo sapiens, UniProt P50549 1-477); details: protein: recombinant; tags: N-terminal GST; dsDNA, one strand shown
Chain of ETV1 (P50549 whole entry): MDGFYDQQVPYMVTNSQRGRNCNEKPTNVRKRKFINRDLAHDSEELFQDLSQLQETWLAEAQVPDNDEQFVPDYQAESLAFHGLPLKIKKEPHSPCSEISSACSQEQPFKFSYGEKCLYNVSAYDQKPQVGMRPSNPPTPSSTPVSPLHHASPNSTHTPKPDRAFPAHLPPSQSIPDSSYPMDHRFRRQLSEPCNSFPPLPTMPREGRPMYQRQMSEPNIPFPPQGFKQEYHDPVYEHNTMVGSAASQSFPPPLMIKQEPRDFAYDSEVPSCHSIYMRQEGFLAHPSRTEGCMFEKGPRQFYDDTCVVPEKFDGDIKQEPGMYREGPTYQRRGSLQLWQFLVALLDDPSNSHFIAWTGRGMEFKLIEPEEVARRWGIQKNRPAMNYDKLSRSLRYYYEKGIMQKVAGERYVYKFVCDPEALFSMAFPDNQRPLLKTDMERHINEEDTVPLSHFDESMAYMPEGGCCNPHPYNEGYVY
Method in brief: as §1

GTACAT was tested, and the binding signal (FLI1) was 1.4 fold enrichment (6-mer frequency, TF over GST control), the binding signal (ELK1) was 1.35 fold enrichment (6-mer frequency, TF over GST control) and the binding signal (GABPA) was 1.17 fold enrichment (6-mer frequency, TF over GST control). For the same sequence, the binding signal (ERG) was 1.35 fold enrichment (6-mer frequency, TF over GST control), the binding signal (ELF1) was 1.36 fold enrichment (6-mer frequency, TF over GST control) and the binding signal (EHF) was 1.26 fold enrichment (6-mer frequency, TF over GST control). The binding signal (SPI1) was 1.28 fold enrichment (6-mer frequency, TF over GST control), the binding signal (SPIB) was 1.36 fold enrichment (6-mer frequency, TF over GST control) and the binding signal (ELK3) was 1.44 fold enrichment (6-mer frequency, TF over GST control). The binding signal (FEV) was 1.35 fold enrichment (6-mer frequency, TF over GST control), the binding signal (ETV5) was 1.37 fold enrichment (6-mer frequency, TF over GST control) and the binding signal (HSF1) was 1.04 fold enrichment (6-mer frequency, TF over GST control). For the same sequence, the binding signal (SPIC) was 1.36 fold enrichment (6-mer frequency, TF over GST control), the binding signal (ELF4) was 1.36 fold enrichment (6-mer frequency, TF over GST control) and the binding signal (ELK4) was 1.23 fold enrichment (6-mer frequency, TF over GST control). The binding signal (ETV2) was 1.22 fold enrichment (6-mer frequency, TF over GST control), the binding signal (ELF3) was 1.28 fold enrichment (6-mer frequency, TF over GST control) and the binding signal (ETV1) was 1.24 fold enrichment (6-mer frequency, TF over GST control).

Source: publication PMC7862700, “An all-to-all approach to the identification of sequence-specific readers for epigenetic DNA modifications on cytosine”
